Sampled rows, rich in hits. Any-hit rate of the full collection: about 19%.
DT40 TDP1 no CPT = qHTS for Inhibitors of human tyrosyl-DNA phosphodiesterase 1 (TDP1): qHTS in cells in absence of CPT; actives 15% (n = 420,000); AID 686978, 2013; Potency, µM (top dose mostly 46.2 µM), for inactives: top-dose activity change, negative = growth inhibition, usual class: inhibitors; DT40 Tdp1-/- hTDP1 cells, no CPT, ATP luminescence, 48 h; note: potency is the fitted concentration of half-maximal effect; nearly all actives have a fitted effect of over 55% in size
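Seeded 400 DT40-hTDP1 cells/well (vehicle DMSO, no 20 nM CPT); pinned compounds; ≥48 hr at 37 °C; CellTiter-Glo luminescence as viability measure.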
IL1B secr inh = qHTS for Inhibitors of Inflammasome Signaling: IL-1-beta AlphaLISA Primary Screen. THP-1 LPS/ATP IL-1B secretion, AlphaLISA, 16 h; active compounds read low. activity change, % at 57.5 µM. actives 4.7% (n = 360,000); in the data active = activity change below about -50%; inconclusive = mostly about -30% to -49%
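Secreted IL-1B measured by AlphaLISA bead assay after 16 h compound exposure of THP-1 cells; compounds (final up to 57.5 uM) added 1 h before LPS (250 ng/mL) and ATP (1.25 mM) stimulation; lower signal means less secretion.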
HT1080NT lethal = qHTS for induction of synthetic lethality in tumor cells producing 2HG: qHTS for the HT-1080-NT fibrosarcoma cell line; HT-1080-NT fibrosarcoma viability, CellTiter-Glo ATP luminescence, 48 h; Potency, µM (doses to about 46.1 µM), for the others: at the top dose activity, negative = less viability, hits mostly cytotoxic; actives 1.6% (n = 360,000); AID 686970, 2013;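 note: NT is the 2HG producing partner of a matched IDH1 knockdown line; potency is the fitted concentration of half-maximal effect; 0% = DMSO-treated cells and -100% = media-only wells without cells; nearly all actives have a fitted effect of over 55% in size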
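Viability of the 2HG-overproducing fibrosarcoma line after 48 hours of compound exposure at 37 degrees C was determined by luminescence with CellTiter-Glo, and concentration-effect curves were then fitted and categorized.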
HT1080 IDH1KD tx = qHTS for induction of synthetic lethality in tumor cells producing 2HG: qHTS for the HT-1080-IDH1KD cell line; actives 2% (n = 360,000); Potency, µM (titrated, usually from 46.1 µM), inactives show at the top dose activity, negative = toxicity, usual class: cytotoxic; HT-1080 IDH1 knockdown viability, ATP luminescence, 48 h;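 note: potency is the fitted concentration of half-maximal effect; 0% = DMSO wells and -100% = cell-free medium wells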
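Using the IDH1-knockdown HT-1080 line run in the same batch and compound series as the NT line, viability after 48 h at 37 °C was determined by CellTiter-Glo luminescence and expressed as % activity.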
TDP1 cell CPT = qHTS for Inhibitors of human tyrosyl-DNA phosphodiesterase 1 (TDP1): qHTS in cells in presence of CPT. chicken DT40 Tdp1-/-;hTDP1 cells + 20 nM CPT, ATP luminescence, 48 h. Potency, µM (series often up to 46.2 µM), for inactives: at the top dose activity change, negative = growth inhibition, most hits filed as inhibitors. actives 12% (n = 420,000). AID 686979, 2013; note: potency is the fitted concentration of half-maximal effect; nearly all actives have a fitted effect of over 55% in size
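Chicken DT40 Tdp1-/- cells complemented with human TDP1, 400 cells/well, exposed to compounds plus 20 nM camptothecin for at least 48 h at 37 C; viability read as ATP content by CellTiter-Glo luminescence.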
uPA generation = qHTS for Inhibitors of Cell Surface uPA Generation. cell surface uPA generation assay, qHTS. actives 0.31% (n = 330,000). Potency, µM (series often up to 38.3 µM), for inactives: at the top dose activity change, negative = inhibition, hits mostly inhibitors; active = well fitted inhibition curve with a large enough effect; inconclusive = small, poorly fitted or top-dose-only effect; inactive = no such curve, though single readings can be large or run the other way; tested in mouse RAW 264.7 cells; note: potency is the fitted concentration of half-maximal effect; nearly all actives have a fitted effect of over 55% in size
* hit, by the source's call; i = inactive; ? = inconclusive; . = no result given; ! = not confirmed by another sample. Unless noted, calls come from the whole dose curve; as a rule, active = well fitted curve in the direction sought with a large enough effect; inconclusive = small, poorly fitted or top-dose-only effect, or another doubt; inactive = no such curve, though single readings can be large; an effect the other way counts as inactive or inconclusive. Unless noted, % is set by controls: 0 for no effect and ±100 for the full control effect.

SMILES | DT40 TDP1 no CPT | IL1B secr inh | HT1080NT lethal | HT1080 IDH1KD tx | TDP1 cell CPT | uPA generation
CCCNC(=O)C1(C)CCN(C(=O)Cc2ccc(OC)c(OC)c2)C1 (stereo not drawn) | 5.4% | 15.3 | 28.1% | 14.4% | 13.5% | .
O=C1NC(=S)N/C1=C/c1ccc2ccccc2c1 | -20.5% | 4.8 | 15.3% | 3.8% | 4.1% | 1.8%
Cc1ccc(N2C(=O)CC(Sc3nc4ccccc4o3)C2=O)cc1Cl (stereo not drawn) | 3.26µM* | -2.7 | -0.1% | -0.2% | 4.11µM* | -1.3%
O=C(Nc1c2c(nc3c1CCC3)CCCC2)c1ccccn1 | -26.2% | 24.7 | -3.1% | -0.9% | -4.1% | -1.0%
Cc1oc(S(=O)(=O)N2CCCCC2)cc1NC(=O)Nc1ccc(Cl)cc1 | 16.4µM* | 26.0 | -2.8% | -7.4% | 16.4µM* | -11.7%
COc1cccc2[nH]c3c(=O)n(CCCN4CCOCC4)cnc3c12 | -2.7% | 43.7 | 0.0% | 1.8% | -1.9% | -5.2%
CCOC(=O)c1c(-c2ccccc2)oc2ccc(OCC(O)CN(C)C)cc12 (stereo not drawn) | 23.1µM* | -65.1* | 25.9µM* | 14.6µM* | ? | 4.1%
CN(C)CCc1cc2c(c3c1ccc1ccccc13)OCO2 | 20.6µM*! | -95.9* | ? | ? | 20.6µM*! | ?
Fc1ccc(CSc2nc3ccccc3[nH]2)cc1 | ? | -63.2* | -29.9% | ? | ? | ?
O=C(NCCCN1CCOCC1)c1ccc(Sc2ccccc2Cl)c([N+](=O)[O-])c1 | ? | -52.4* | 1.6% | -8.8% | ? | -1.1%
O=C(Nc1ccc2nc(SCCOc3ccccc3)sc2c1)c1cccs1 | 20.6µM* | . | . | . | ? | .
O=c1[nH]c(-c2ccccn2)nc(C(F)(F)F)c1Br | 4.61µM* | 48.4 | ? | ? | 6.51µM* | -12.0%
COc1cc2nc(N3CCN(C)CC3)nc(NC3CCN(Cc4ccccc4)CC3)c2cc1OC | 11.2µM* | . | ? | 11.2µM* | 11.2µM* | .
COCc1cc(C)n(CC(=O)Nc2ccc3c(c2)OCO3)c(=O)c1C#N | ? | 13.7 | -0.1% | 12.4% | 1.4% | -9.3%
N#Cc1ccc(CN2CCC3(CC2)CCN(C(=O)c2ccco2)CC3)cc1 | ? | . | . | . | 1.1% | .
CCCN(CCC)S(=O)(=O)c1ccc(C(=O)N2CCn3c4c(c5cc(C)ccc53)CCCC42)cc1 (stereo not drawn) | ? | . | . | . | 16.4µM* | .
CCn1c(SC)nc2c([nH]c3ccccc32)c1=O | 3.8% | . | . | . | -21.8% | .
COc1cc(NC(=O)C2=CC(c3cccs3)=NS(=O)(=O)N2C)cc(OC)c1OC | ? | 16.9 | 5.8% | 0.4% | ? | 1.8%
Cn1cc([C@]2(O)C(=O)Nc3ccc(OC(F)(F)F)cc32)c2ccccc21 | ? | 0.0 | ? | ? | ? | .
CCOC(=O)c1sc2nc(C)nc(SC(C)C(=O)NC3CC3)c2c1C (stereo not drawn) | -23.8% | 0.0 | ? | 12.5% | -19.2% | 13.3%
COc1cccc(C(C#N)NCCCNC(C#N)c2cccc(OC)c2OC)c1OC (stereo not drawn) | 6.4% | -6.6 | 24.5% | 18.6% | -0.9% | 7.3%
Cc1nn2c(=O)cc(CSCC(=O)Nc3ccccc3Cl)nc2s1 | 34.5% | -5.5 | -1.2% | -3.8% | -7.8% | 0.8%
COc1ccc(F)cc1C(=O)C1CCCN(C(=O)c2ccccc2N(C)C)C1 (stereo not drawn) | 18.4µM* | -7.9 | ? | -1.5% | ? | 2.7%
CC(=O)c1cccc(-c2ccnc3c2CC(C(=O)Nc2cccc(N(C)C)c2)O3)c1 (stereo not drawn) | ? | -12.1 | ? | ? | ? | .
c1cnc2nc3c4ccccc4c4ccccc4c3nc2c1 | 14.6µM* | ? | -11.2% | -3.2% | ? | -14.1%
SMILES | DT40 TDP1 no CPT | IL1B secr inh | HT1080NT lethal | HT1080 IDH1KD tx | TDP1 cell CPT | uPA generation
CCOc1cc(C2Nc3ccccc3C(=O)N2Cc2ccco2)ccc1OCc1ccccc1Cl (stereo not drawn) | 3.55µM* | . | . | . | 10µM* | .
Cc1cccc(-c2cc(C(=O)NCc3ccccn3)c3ccccc3n2)c1 | 13µM* | -22.6 | -4.2% | 6.6% | 16.4µM* | 2.3%
Cc1ccc(Cn2c(=O)c3cccnc3n(CC(=O)Nc3cccc(C(F)(F)F)c3)c2=O)cc1 | 16.4µM* | -8.7 | -11.9% | -17.4% | ? | 2.3%
O=C(NCc1cccnc1)/C(=C\c1ccc(-c2ccc(Br)cc2)o1)S(=O)(=O)c1ccccc1 | 3.26µM* | -104.9* | 9.2µM* | 5.8µM* | 2.91µM* | -9.3%
Cc1onc(-c2ccccc2Cl)c1C(=O)NC(=S)Nc1ccc(C(C)(C)C)cc1 | ? | -13.1 | ? | -3.7% | ? | 5.4%
Cc1ccc(-c2cc(C(=O)NCCCN3CCOCC3)c3ccccc3n2)cc1C | ? | -10.3 | -22.1% | -27.2% | -3.8% | -7.4%
Cc1ccc([C@H]2C(C#N)=C(N)Oc3cc(C)oc(=O)c32)o1 | 23.1µM* | -106.2* | ? | -8.2% | 16.4µM* | -3.3%
Cc1ccc(CNC(=O)CN(c2cc(C)cc(C)c2)S(=O)(=O)c2c(C)noc2C)cc1 | ? | . | . | . | -27.6% | .
CCOc1ccc(C(=O)NCCN2CCCCC2)c(OCC)c1 | -26.7% | -4.9 | 0.9% | 11.3% | 1.9% | 0.6%
CC(=O)Oc1ccc(Cl)cc1CN(C(C)=O)C1CCCCC1 | ? | ? | -22.6% | -15.3% | 23.1µM* | 2.9%
c1ccc2c(C[C@@H]3CNCCN3CC3CCCCC3)cccc2c1 | 16.4µM* | -58.3* | -17.8% | -9.9% | 14.6µM* | -2.9%
Cc1ccc(OCC(=O)N2N=C(c3ccncc3)CC2(O)C(F)(F)F)cc1C (stereo not drawn) | 20.6µM* | 5.5 | ? | -24.0% | ? | -17.7%
O=C(Nc1cccc(S(=O)(=O)c2cccc(NC(=O)C3CC3)c2)c1)C1CC1 | 20.6µM* | -73.9* | ? | ? | 20.6µM* | -17.6%
Cc1ccc2oc(-c3ccc(C)c(NC(=O)/C=C/c4ccco4)c3)nc2c1 | -24.1% | . | . | . | -19.1% | .
CC(=O)Nc1ccccc1OCC(=O)N(Cc1ccccc1)C(C)C | 13µM* | 41.0 | -3.1% | -15.2% | 16.4µM* | -4.1%
CC(C)NC(=O)C1(C)CN(S(C)(=O)=O)CC(=O)N1CCc1ccc(O)cc1 (stereo not drawn) | -1.6% | 21.0 | 26.9% | 21.6% | -0.8% | .

Bioassay records: PubChem, National Center for Advancing Translational Sciences (NCATS)
